# Laboratory results: the supplement of paper PMC3545927
# Some of the results follow. No count for the full screen is at hand.
# Biological target: furin, P09958
# Experiment: furin cleavage Z-score vs untreated control; higher = more cleavage, active = 3.5 or more, inactive = 1 or less, 8 variable residues between constant flanks
# Procedure, shortened: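 Purified furin cleaved 8-mer peptides that were fused to a cDNA oligonucleotide and held on magnetic beads by their N-terminus. Each 0.01 ml reaction used a 1:10 enzyme:substrate ratio in 50 mM HEPES pH 7.5 with CaCl2 and NaCl and ran 7.5, 15 or 30 min. Released DNA was adapter-tagged by PCR and sequenced, and read counts gave abundance. The cleavage Z-score came from log counts against furin-free reactions, lowess-adjusted and scaled by median absolute deviation.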
# furin, P09958, sequence (P09958 whole entry): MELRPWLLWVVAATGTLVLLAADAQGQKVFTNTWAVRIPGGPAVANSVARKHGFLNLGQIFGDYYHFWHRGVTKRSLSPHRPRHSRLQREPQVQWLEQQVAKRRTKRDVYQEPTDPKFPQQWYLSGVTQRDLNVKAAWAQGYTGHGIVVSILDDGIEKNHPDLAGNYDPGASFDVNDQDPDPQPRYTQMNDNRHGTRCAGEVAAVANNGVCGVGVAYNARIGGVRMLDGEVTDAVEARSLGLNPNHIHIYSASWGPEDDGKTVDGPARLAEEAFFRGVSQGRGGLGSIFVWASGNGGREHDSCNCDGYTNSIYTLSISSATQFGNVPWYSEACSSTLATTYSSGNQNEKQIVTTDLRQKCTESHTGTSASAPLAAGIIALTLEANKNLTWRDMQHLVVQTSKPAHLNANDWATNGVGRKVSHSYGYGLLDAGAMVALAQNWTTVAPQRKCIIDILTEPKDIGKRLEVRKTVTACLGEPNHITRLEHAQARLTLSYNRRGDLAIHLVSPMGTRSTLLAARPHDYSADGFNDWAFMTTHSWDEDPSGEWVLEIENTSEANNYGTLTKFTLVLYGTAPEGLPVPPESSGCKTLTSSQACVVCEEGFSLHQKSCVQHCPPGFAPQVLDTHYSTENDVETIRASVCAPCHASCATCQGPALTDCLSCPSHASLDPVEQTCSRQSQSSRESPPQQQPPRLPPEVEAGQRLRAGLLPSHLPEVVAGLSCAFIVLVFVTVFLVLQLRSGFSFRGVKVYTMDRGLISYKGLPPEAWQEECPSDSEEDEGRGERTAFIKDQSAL
Sequence,furin cleavage Z-score (7.5 min),furin cleavage Z-score (15 min),furin cleavage Z-score (30 min)
CAESTLSTALAGNASASA [HC1329],-0.324 (inactive),0.0602 (inactive),1.27
CAEVPCHRPDAGNASASA [HC2411],-1.49 (inactive),-0.692 (inactive),0.135 (inactive)
CAHNGLRDLAAGNASASA [HC641],-0.235 (inactive),0.0336 (inactive),0.434 (inactive)
CADTGYPKRSAGNASASA [FS-1587],0.338 (inactive),-0.532 (inactive),2.06
CAILSRKKRSAGNASASA [FS-598],13.1 (active),11 (active),8.58 (active)
CAHNGRKKRSAGNASASA [FS-794],12.6 (active),13.4 (active),9.77 (active)
CAASSSKKRSAGNASASA [FS-1310],1.7,1.89,0.28 (inactive)
CAEVPCHFPSAGNASASA [HC2367],0.277 (inactive),-0.0294 (inactive),0.605 (inactive)
CATPKRSRRDAGNASASA [FS-202],10.5 (active),10.4 (active),6.86 (active)
CATPTVATRDAGNASASA [HC282],-1.53 (inactive),0.0271 (inactive),-0.971 (inactive)
CAEAWRSRRDAGNASASA [FS-761],5 (active),6.16 (active),5.62 (active)
CAEVVTSRWVAGNASASA [HC2213],0.434 (inactive),-0.178 (inactive),1.55
CAEVVTSTWDAGNASASA [HC2251],-0.232 (inactive),-0.217 (inactive),-0.0353 (inactive)
CAVLTRSRRDAGNASASA [FS-573],15.8 (active),16 (active),10.2 (active)
CAQPSSSRRDAGNASASA [FS-1251],-0.0806 (inactive),-1.03 (inactive),-1.19 (inactive)
CAKPARRKRLAGNASASA [FS-44],8.86 (active),9.53 (active),10.1 (active)
CALHSRNKRLAGNASASA [FS-607],7.17 (active),9.47 (active),6.69 (active)
CAGPIRRKRLAGNASASA [FS-1526],11.1 (active),11.4 (active),9.25 (active)
CAGPQRQKKLAGNASASA [FS-1202],-0.669 (inactive),-1.47 (inactive),-0.377 (inactive)
CAWHSRRKRLAGNASASA [FS-210],9.83 (active),11.7 (active),10.6 (active)
CALHSRPQRLAGNASASA [FS-939],0.578 (inactive),1.4,1.43
CAKPARVSKDAGNASASA [FS-259],-0.289 (inactive),-0.617 (inactive),-0.0479 (inactive)
CANEMEECSQAGNASASA [HC1801],-0.962 (inactive),0.682 (inactive),-0.461 (inactive)
CAETVTSTWVAGNASASA [HC2178],-0.174 (inactive),0.0107 (inactive),0.00907 (inactive)
CAVGGVEHRLAGNASASA [HC477],0.551 (inactive),1.48,0.304 (inactive)
CAVQVRGKRLAGNASASA [FS-312],6.21 (active),7.9 (active),7.68 (active)
CAQQELRKRLAGNASASA [FS-1390],0.809 (inactive),0.166 (inactive),1.43
CAARRRRKRLAGNASASA [FS-9],9.78 (active),12.2 (active),9.85 (active)
